High-throughput results (PubChem BioAssay)
An excerpt weighted towards active compounds, which were near 19% of everything screened.
TDP1 cell noCPT: qHTS for Inhibitors of human tyrosyl-DNA phosphodiesterase 1 (TDP1): qHTS in cells in absence of CPT; AID 686978, 2013; DT40 Tdp1-/- hTDP1 cells, no CPT, ATP luminescence, 48 h; Potency, µM (series often up to 46.2 µM), hits mostly inhibitors; 420,000 compounds, 15% hits; note: nearly all actives have a fitted effect of over 55% in size
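Growth of hTDP1-complemented DT40 Tdp1-knockout cells is measured by ATP luminescence after at least 48 hr compound exposure at 37 °C, with DMSO substituting for the 20 nM CPT used in the parallel screen.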
TDP1 inh: inhibitors of human tyrosyl-DNA phosphodiesterase TDP1; AID 485290; Potency, µM (series often up to 130 µM), usual class: inhibitors; Q9NUW8; 350,000 compounds, 0.28% hits; recombinant TDP1, AlphaScreen DNA substrate cleavage; note: nearly all actives have a fitted effect of over 40% in size
Target sequence (Q9NUW8 whole entry, looked up): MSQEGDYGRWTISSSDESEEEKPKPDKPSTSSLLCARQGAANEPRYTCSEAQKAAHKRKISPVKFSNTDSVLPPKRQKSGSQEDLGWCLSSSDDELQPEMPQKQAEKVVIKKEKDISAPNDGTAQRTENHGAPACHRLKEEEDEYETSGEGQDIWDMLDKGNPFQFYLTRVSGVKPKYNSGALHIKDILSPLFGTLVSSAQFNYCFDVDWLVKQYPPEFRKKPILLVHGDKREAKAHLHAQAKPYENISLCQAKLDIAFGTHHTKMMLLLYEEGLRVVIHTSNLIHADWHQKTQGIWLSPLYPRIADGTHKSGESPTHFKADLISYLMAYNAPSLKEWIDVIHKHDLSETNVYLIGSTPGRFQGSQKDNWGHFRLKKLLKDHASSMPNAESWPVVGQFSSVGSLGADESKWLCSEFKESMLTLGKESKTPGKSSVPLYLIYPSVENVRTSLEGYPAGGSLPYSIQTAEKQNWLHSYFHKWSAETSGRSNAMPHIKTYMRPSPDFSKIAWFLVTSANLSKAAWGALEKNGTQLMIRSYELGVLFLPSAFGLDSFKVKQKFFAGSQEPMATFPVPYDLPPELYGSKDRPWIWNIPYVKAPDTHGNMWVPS
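Here, a 5' biotin and 3' phosphotyrosine-FITC DNA oligonucleotide reports Tdp1 activity: intact substrate bridges AlphaScreen beads, while cleavage leaves a 3' phosphate and drops signal. All incubations at room temperature.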
TDP1 cell CPT: growth inhibition of DT40 Tdp1-/-;hTDP1 cells with camptothecin (screen for TDP1 inhibitors). 420,000 compounds, 12% hits. chicken DT40 Tdp1-/-;hTDP1 cells + 20 nM CPT, ATP luminescence, 48 h. Potency, µM (doses to about 46.2 µM), usual class: inhibitors; note: nearly all actives have a fitted effect of over 55% in size
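Chicken DT40 Tdp1-/- cells complemented with human TDP1, 400 cells/well, exposed to compounds plus 20 nM camptothecin for at least 48 h at 37 C; viability read as ATP content by CellTiter-Glo luminescence.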
ELG1 repair inh: inhibitors of ELG1-dependent DNA repair in HEK293T cells; Potency, µM (titrated, usually from 46.1 µM), hits mostly inhibitors; AID 504467; 330,000 compounds, 2.3% hits; HEK293T ELG1-luciferase reporter, luminescence, 16 h; DNA damage induced by 5-fluorouridine; note: nearly all actives have a fitted effect of over 55% in size
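Overnight (16 hr) co-exposure of 2,000 cells/well to 5-fluorouridine and compound at 37 °C preceded detection. Luciferase was quantified via ONE-Glo luminescence; loss of signal denotes inhibition.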
Giardia kill: kills Giardia lamblia; 340,000 compounds, 0.15% hits; activity change, % at 7.66 µM, hits read low; AID 540267; Giardia lamblia trophozoite viability; in the data active = activity change below about -80%; inconclusive = between about -30% and that limit;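 note: parasites exposed to compound for two days anaerobically before the ATP read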
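Viability, read as ATP luminescence: trophozoites at 100 cells/well, compound added, 48 hrs anaerobic at 37 deg C, then 15-30 min room-temperature development before reading.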
IL-1B inflam inh: blocks inflammasome-driven IL-1 beta release; 360,000 compounds, 4.7% hits; THP-1 LPS/ATP IL-1B secretion, AlphaLISA, 16 h; stronger effect = lower value; activity change, % at 57.5 µM; AID 743279; in the data active = activity change below about -50%; inconclusive = mostly about -30% to -49%
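THP-1 cells pretreated 1 hr with compounds (up to 57.5 uM final), then stimulated with LPS (250 ng/mL final) plus ATP (1.25 mM final); secreted IL-1B measured by AlphaLISA after 16 hr, decreased signal indicating inhibition.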
Large screens that a line does not name were inactive. Unless noted, calls come from the whole dose curve; as a rule, active = well fitted curve in the direction sought with a large enough effect; inconclusive = small, poorly fitted or top-dose-only effect, or another doubt; inactive = no such curve, though single readings can be large; an effect the other way counts as inactive or inconclusive.

COc1ccc(-n2c(=O)c3c4c(sc3n(C)c2=O)CN(C(C)=O)CC4)cc1	none (no result: ELG1 repair inh, Giardia kill, IL-1B inflam inh)
C=CCc1cc(Cl)ccc1OCCN1CC(C)OC(C)C1 (stereo not given)	TDP1 cell noCPT 21µM, TDP1 inh inconclusive, TDP1 cell CPT inconclusive
COc1ccc(N2C(=O)CC(N3CCC(c4nc5ccccc5[nH]4)CC3)C2=O)cc1 (stereo not given)	TDP1 cell noCPT inconclusive, TDP1 cell CPT inconclusive
Cc1ccc(-c2ccc(C3C(C#N)=C(N)Oc4n[nH]c(C)c43)o2)cc1 (stereo not given)	TDP1 cell noCPT inconclusive, TDP1 cell CPT inconclusive, ELG1 repair inh inconclusive
CS(=O)(=O)N1CCC(C(=O)Nc2ccccc2Br)CC1	none (no result: TDP1 inh)
S=C(NCCc1ccccc1)NCC(c1ccco1)N1CCCCC1 (stereo not given)	TDP1 cell noCPT 23µM, TDP1 cell CPT inconclusive, IL-1B inflam inh inconclusive
CN1CCN(c2ccc(NC(=S)NC(=O)c3cccc4c(Br)cccc34)cc2)CC1	TDP1 cell noCPT 18µM, TDP1 cell CPT 21µM
COc1ccc(-n2nc(C(=O)NCC(=O)N3CCC(C)CC3)c3ccccc3c2=O)cc1Cl	TDP1 cell noCPT inconclusive, TDP1 cell CPT inconclusive, ELG1 repair inh inconclusive
Cc1ccc(C(=O)Nc2nc(-c3nnn(-c4cccc(Cl)c4C)c3C)ns2)cc1C	TDP1 cell noCPT 18.4µM, TDP1 cell CPT 25.9µM (no result: ELG1 repair inh, Giardia kill, IL-1B inflam inh)
O=C(CNC(=O)C(c1ccccc1)c1ccccc1)N/N=C/c1ccc(O)cc1O	TDP1 cell noCPT 6.51µM, TDP1 cell CPT 5.8µM, ELG1 repair inh inconclusive (no result: TDP1 inh)
CN(CCOc1ccccc1)C(=O)c1cc(S(=O)(=O)N2CCOCC2)c(Cl)cc1Cl	TDP1 cell noCPT inconclusive, TDP1 cell CPT 18µM (no result: TDP1 inh, ELG1 repair inh, Giardia kill)
Cc1ccc(N(C)C(=O)c2cc(S(=O)(=O)N3CCc4ccccc43)cn2C)cc1	TDP1 cell noCPT inconclusive, TDP1 cell CPT inconclusive (no result: TDP1 inh)
Nc1cccc(-n2nnnc2CN2CCOCC2)c1	TDP1 cell noCPT 16µM, TDP1 cell CPT inconclusive
Cc1nn(-c2ccc(C(=O)OC(C)C)cc2)c(C)c1[N+](=O)[O-]	TDP1 cell noCPT 26µM
COc1cccc(OCc2nc3ccccc3[nH]2)c1	TDP1 cell noCPT inconclusive, TDP1 cell CPT 13µM, ELG1 repair inh inconclusive
CCCCCn1c(=O)[nH]c2cc(C(=O)NCCN(CC)CC)ccc2c1=O	TDP1 cell noCPT 20.6µM, TDP1 cell CPT 9.2µM
Cc1ccc(S(=O)(=O)N2CCCC(C(=O)N3CCCc4ccccc43)C2)cc1 (stereo not given)	TDP1 cell noCPT 21µM, TDP1 cell CPT 21µM
CCOC(=O)N1CCN(C(=O)CCCCCn2c(=S)[nH]c3cc4c(cc3c2=O)OCO4)CC1	TDP1 cell noCPT inconclusive, TDP1 cell CPT inconclusive, ELG1 repair inh inconclusive
Cc1[nH]c(C)c(S(=O)(=O)Nc2ccc(OC(F)(F)F)cc2)c1C(=O)N1CCCCC1	TDP1 cell noCPT 16µM, TDP1 cell CPT 21µM, IL-1B inflam inh inconclusive
CC(C(=O)Nc1ccc(S(N)(=O)=O)cc1)N1CCc2ccccc21 (stereo not given)	none
Cc1cc(C(F)F)n2nc(C(=O)Nc3ccc(F)c(Cl)c3)nc2n1	TDP1 cell noCPT inconclusive (no result: ELG1 repair inh, Giardia kill, IL-1B inflam inh)
Cc1noc(-c2ccc(N3CCCCC3)c([N+](=O)[O-])c2)n1	TDP1 cell CPT inconclusive (no result: ELG1 repair inh, Giardia kill, IL-1B inflam inh)
C=CC[C@H](CC(=O)N[C@H](CO)Cc1ccccc1)C(=O)N[C@@H](COC(=O)[C@@H](CC=C)Cc1ccc(F)cc1)Cc1c[nH]c2ccccc12	TDP1 cell noCPT inconclusive, TDP1 cell CPT inconclusive, ELG1 repair inh inconclusive
CC(=O)[C@@H]1[C@H]2[C@H](C(=O)[C@H]3OC[C@@H]2O3)[C@H]2C=Cc3ccccc3N21	TDP1 cell noCPT 21µM, TDP1 cell CPT inconclusive (no result: TDP1 inh, ELG1 repair inh, Giardia kill, IL-1B inflam inh)
Cc1ccc(NC(=O)CC(C(=O)O)c2ccccc2)cc1 (stereo not given)	none
CCc1sc(-c2cc3cccc(OC)c3oc2=O)nc1-c1cc(C)ccc1C	TDP1 cell noCPT inconclusive, TDP1 cell CPT inconclusive (no result: ELG1 repair inh, IL-1B inflam inh)
CCN(CC)S(=O)(=O)c1cc(NC(=O)C(C)N2CCc3ccccc32)ccc1C (stereo not given)	TDP1 cell noCPT 26µM, TDP1 cell CPT inconclusive, ELG1 repair inh inconclusive, IL-1B inflam inh inconclusive
